Key:
CHO = test: % viability of CHO cells (MTT); higher = less toxic; details: 48 h
Procedure, shortened: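 For 48 h, attached CHO cells (10^6 cells/well, 200 µL, seeded the night before) were kept in fresh medium carrying compound at 2 or 20 µM. A colorimetric tetrazolium (MTT) assay then gave survival as percent viability versus untreated cells.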

HepG2-A16-CD81 = test: % inhibition of HepG2 viability (CellTiter-Glo); higher = more toxic; details: 5 µM
[1] = tested on: Plasmodium falciparum NF54 stage IV/V gametocytes; test: % inhibition of gametocyte viability (PrestoBlue); higher = more inhibition; details: 48 h
Procedure, shortened: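 Stage IV/V NF54 gametocytes at 2% gametocytaemia and 5% haematocrit (100 µL/well) were treated with compound at 1 or 5 µM and incubated for 48 h at 37 °C under stationary, hypoxic conditions. PrestoBlue (10 µL) was then added for 2 h, and fluorescence at 612 nm was read on 70 µL of transferred supernatant. Percent inhibition of gametocyte viability was normalised to vehicle and kill controls within one run.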

[2] = tested on: Plasmodium falciparum NF54 asexual blood stage; test: % inhibition of asexual blood stage proliferation (pLDH); higher = more inhibition; details: 72 h
Procedure, shortened: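 Plasmodium falciparum NF54 ring-stage cultures (1% haematocrit, 2% parasitaemia) were incubated with compound at 2 or 20 µM for 72 h at 37 °C under 4% CO2, 3% O2 and 93% N2. Survival was read at 620 nm with the parasite lactate dehydrogenase assay. Results were reported as percent inhibition of asexual proliferation relative to controls.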

[3] = tested on: Plasmodium falciparum NF54 stage IV/V gametocytes; test: % inhibition of gametocyte viability (ATP bioluminescence); higher = more inhibition; details: 24 h
Procedure, shortened: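 Stage IV/V NF54 gametocytes from density gradients (30,000 per well, 96-well plates) were incubated with compound at 1 or 5 µM for 24 h at 37 °C. A single run supplied percent inhibition of gametocyte viability, based on ATP measured with Promega BacTiter Glo and normalised to control wells.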

[4] = tested on: Plasmodium falciparum NF54 stage IV/V gametocytes; test: % inhibition of gametocyte viability (luciferase reporter); higher = more inhibition; details: 48 h
Procedure, shortened: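 Percent inhibition was normalised to controls from a single run. Stage IV/V gametocytes of the NF54-Pfs16-GFP-Luc line, at 2% gametocytaemia and 2% haematocrit, were exposed to compound at 1 or 5 µM for 48 h at 37 °C under stationary, hypoxic conditions. Luminescence was then read from 30 µL lysate mixed with 30 µL Promega luciferin substrate on a GloMax-Multi+ reader with 10 s integration.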

[5] = tested on: Plasmodium berghei ANKA liver stage in HepG2-A16-CD81; test: % inhibition of liver stage parasite viability (luciferase); higher = more inhibition; details: 5 µM; 48 h
Description: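 Single-concentration screen of the MMV Pandemic Response Box. P. falciparum NF54 asexual blood stages: pLDH assay, 72 h at 37 °C, 2 and 20 µM, n=2. Stage IV/V gametocytes (NF54): luciferase reporter (NF54-Pfs16-GFP-Luc, 48 h), ATP bioluminescence (24 h) and PrestoBlue (48 h) at 1 and 5 µM, n=1. P. berghei liver stage (luciferase in HepG2-A16-CD81, 48 h post infection) at 5 µM, n=4. All normalised to DMSO and kill controls as % inhibition.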
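Throughout, for % inhibition of HepG2 viability (CellTiter-Glo): HepG2-A16-CD81 hepatoma cells plated as in the liver-stage assay but without sporozoites, with DMSO wells as negative and 25 µM puromycin as positive control.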

Compound | % viability of CHO cells (CHO; 2 µM) | % viability of CHO cells (CHO; 20 µM) | % inhibition of HepG2 viability (HepG2-A16-CD81) | % inhibition of gametocyte viability ([1]; 1 µM) | % inhibition of gametocyte viability ([1]; 5 µM) | % inhibition of asexual blood stage proliferation ([2]; 2 µM) | % inhibition of asexual blood stage proliferation ([2]; 20 µM) | % inhibition of gametocyte viability ([3]; 1 µM) | % inhibition of gametocyte viability ([3]; 5 µM) | % inhibition of gametocyte viability ([4]; 1 µM) | % inhibition of gametocyte viability ([4]; 5 µM) | % inhibition of liver stage parasite viability [5]
CCOc1ccc(C(=O)NCCc2ccccc2)cc1 | 119% | 77.8% | 1.88% | 31.4% | 70.5% | 34% | 76.1% | 6.61% | < 0% | < 0% | 64.1% | -19.9%
NC(=O)[C@@H]1CC[C@@H]2CN1C(=O)N2OS(=O)(=O)O | 82.9% | 117% | 4.71% | < 0% | < 0% | 30.8% | 16.5% | 1.17% | < 0% | < 0% | 1.87% | 12.2%
Fc1ccc2c(/C=C/c3nnn[nH]3)c[nH]c2c1 | 80.4% | 75% | 2% | 4.4% | 18.3% | 7.6% | 10.8% | < 0% | < 0% | < 0% | 4.42% | 7.99%
CCNC(=O)Nc1cn2c(-c3ncc(CC)cn3)cc(-c3cccnc3)cc2n1 | 91.8% | 58.4% | 0.015% | 19.9% | 36.7% | 46% | 88.1% | 7.29% | 24.5% | 1.08% | 6.06% | 4.97%
Clc1cccc(-c2nnc(-c3ccccc3)o2)c1 | 98.4% | 113% | -5.12% | < 0% | < 0% | 9.27% | 15.9% | < 0% | < 0% | < 0% | 30.2% | -89.2%
COc1ccc(-n2cnc3cc(NCc4ccco4)ccc32)cc1 | 93.6% | 94.6% | 1.83% | < 0% | < 0% | 29.7% | 44.9% | 2.7% | < 0% | < 0% | < 0% | -16.1%
CO[C@@]1(NC(=O)Cc2cccs2)C(=O)N2C(C(=O)O)=C(COC(N)=O)CS[C@@H]21 | 114% | 143% | -4.03% | 11.3% | 20.3% | 20% | 88.8% | 0.48% | < 0% | < 0% | 2.58% | 11.5%
COc1ccc2c(c1OC)C(=O)OC2C1c2c(cc3c(c2OC)OCO3)CCN1C (stereo not drawn) | 102% | -0.468% | 3.76% | < 0% | 5.61% | 42.6% | 68.3% | < 0% | < 0% | 2.79% | 9.42% | 19%
CCC(C)(C)c1ccc(CC(C)CN2C[C@@H](C)O[C@@H](C)C2)cc1 (stereo partly drawn) | 100% | 124% | -1.79% | < 0% | 4.53% | 89.6% | 82% | < 0% | < 0% | < 0% | < 0% | 40.5%
